Screens: PubChem BioAssay, National Center for Advancing Translational Sciences (NCATS)
DT40 TDP1 CPT: growth inhibition of DT40 Tdp1-/-;hTDP1 cells with camptothecin (screen for TDP1 inhibitors). Potency, µM (doses to about 46.2 µM), for the others: at the highest dose activity change, negative = growth inhibition, hits mostly inhibitors. 12% of 420,000 active. chicken DT40 Tdp1-/-;hTDP1 cells + 20 nM CPT, ATP luminescence, 48 h. AID 686979; further: nearly all actives have a fitted effect of over 55% in size
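Chicken DT40 Tdp1-/- cells stably complemented with human TDP1 were seeded at 400 cells/well in medium containing 20 nM camptothecin, exposed to pin-transferred compounds, and grown at 37 °C for at least 48 hr. Viability was read as ATP luminescence.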
DT40 TDP1 no CPT: qHTS for Inhibitors of human tyrosyl-DNA phosphodiesterase 1 (TDP1): qHTS in cells in absence of CPT. 15% of 420,000 active. DT40 Tdp1-/- hTDP1 cells, no CPT, ATP luminescence, 48 h. Potency, µM (titrated, usually from 46.2 µM), inactives show at the top dose activity change, negative = growth inhibition, most hits filed as inhibitors; further: nearly all actives have a fitted effect of over 55% in size
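DT40 Tdp1-/-;hTDP1 cells, no CPT (DMSO vehicle only), 400 cells/well; compounds pin-transferred; ≥48 hr, 37 °C; CellTiter-Glo 30 min RT dark, luminescence read.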
RORg inh: inhibitors of mouse ROR gamma transcriptional activity; P51450; Drosophila S2 Gal4-RORgamma UAS-luciferase reporter, 20 h; Potency, µM (highest dose often 53.6 µM), for inactives: top-dose activity change, negative = inhibition, usual class: inhibitors; 5.4% of 310,000 active; further: nearly all actives have a fitted effect of over 60% in size
Target sequence (P51450 whole entry, looked up, the tested form may be a part): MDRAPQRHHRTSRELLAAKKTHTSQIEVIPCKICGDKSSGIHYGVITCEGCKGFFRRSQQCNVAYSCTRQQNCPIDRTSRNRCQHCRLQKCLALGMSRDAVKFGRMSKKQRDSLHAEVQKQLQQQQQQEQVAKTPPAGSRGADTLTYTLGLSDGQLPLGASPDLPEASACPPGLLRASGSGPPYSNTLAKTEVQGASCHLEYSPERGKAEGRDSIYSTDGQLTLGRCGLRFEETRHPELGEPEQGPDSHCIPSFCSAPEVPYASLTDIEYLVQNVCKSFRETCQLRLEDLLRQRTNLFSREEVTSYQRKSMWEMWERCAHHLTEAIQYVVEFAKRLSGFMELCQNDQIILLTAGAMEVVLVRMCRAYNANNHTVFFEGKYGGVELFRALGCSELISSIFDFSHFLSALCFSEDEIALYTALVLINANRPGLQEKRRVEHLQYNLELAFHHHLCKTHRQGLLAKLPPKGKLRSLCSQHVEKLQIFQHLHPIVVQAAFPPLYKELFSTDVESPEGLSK
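Schneider cells (Drosophila), stable Gal4 DBD–ROR gamma + UAS-luc; 1 hr cmpd preincubation; Cu2+ induction 700 uM final; 20 hr ambient; luminescence.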
TDP1 inh: TDP1 (human) enzyme inhibition | Q9NUW8 | recombinant TDP1, AlphaScreen DNA substrate cleavage | Potency, µM (doses to about 130 µM), inactives show at the highest dose activity change, negative = inhibition, hits mostly inhibitors | 0.28% of 350,000 active | AID 485290; further: nearly all actives have a fitted effect of over 40% in size
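Tdp1 1 nM final; 15 min RT w/ cpd; substrate 15 nM, 5 min; beads 10 ug/ml, 10 min; AlphaScreen read. Neg ctrl: no enzyme.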
VP16 counter: Gal4-VP16 reporter inhibition counter-screen. 3.5% of 310,000 active. AID 2546. Drosophila S2 Gal4-VP16 UAS-luciferase, luminescence, 20 h. Potency, µM (titrated, usually from 53.6 µM), inactives show top-dose activity, negative = inhibition, actives largely listed as inhibitors;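 further: Gal4-VP16 expression switched on by copper sulfate through the metallothionein promoter; nearly all actives have a fitted effect of over 50% in size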
* marks the source's active call; other numbers are inactive results; [ ] = another dose, or the depositor's remark. Shown are actives, neighbours in structure and some others; about 19% of the full set was active somewhere. The call rests on the fitted dose curve; in most records, active means well fitted curve in the direction sought with a large enough effect; inconclusive means small, poorly fitted or top-dose-only effect, or another doubt; inactive means no such curve, though single readings can be large; an effect the other way counts as inactive or inconclusive. On the % scale 0 is the no-effect control and ±100 the full control effect; potency means the concentration at half of the fitted maximal effect.

`Cc1cccc(C(=O)Nc2c3c(nn2-c2ccc(Cl)cc2)CS(=O)(=O)C3)c1` gave DT40 TDP1 CPT -19%, DT40 TDP1 no CPT -26% and TDP1 inh 8%.
Screening Cc1nn(Cc2ccc(Cl)cc2)c(C)c1NC(=O)c1cc(C(C)C)on1 returned DT40 TDP1 CPT 21µM*, DT40 TDP1 no CPT 15µM*, RORg inh 39%, TDP1 inh 11% and VP16 counter inconclusive.
Screening Cc1ccc(O)c(C(=O)c2cc(C(=O)NCCc3ccccc3)c(=O)n(CCc3ccccc3)c2)c1 returned DT40 TDP1 CPT inconclusive, DT40 TDP1 no CPT 16µM*, RORg inh inconclusive, TDP1 inh 2% and VP16 counter -21%.
`COc1ccc(C(=O)OCC(=O)NC2CCCCCC2)cc1OC` gave DT40 TDP1 CPT -24%, DT40 TDP1 no CPT -11% and TDP1 inh 1%.
`Oc1ccc(-c2nc3ccccn3c2NCc2ccco2)cc1` gave DT40 TDP1 CPT 5%, DT40 TDP1 no CPT inconclusive, RORg inh 21%, TDP1 inh 7% and VP16 counter -17%.
For CCCc1nc2sc3c(=O)n(N)cnc3c2c2c1COC(C)(C)C2 the results were RORg inh 2%, TDP1 inh -1% and VP16 counter -4%.
COc1ccc2nc(/N=C(\N)NC(=O)N3c4ccccc4Sc4ccccc43)nc(C)c2c1 was read as DT40 TDP1 CPT 13µM*, DT40 TDP1 no CPT 16µM*, RORg inh 16%, TDP1 inh 0% and VP16 counter -8%.
CCOc1ccc(N/C(N)=N/c2nc(CSc3nnc(C)s3)cc(=O)[nH]2)cc1 was read as DT40 TDP1 CPT 0.65µM*, DT40 TDP1 no CPT 0.58µM*, RORg inh 0%, TDP1 inh -3% and VP16 counter 0%.
`CC(C)Cn1c(SCC(=O)N2CCOCC2)nc2ccccc2c1=O` gave DT40 TDP1 CPT -4%, DT40 TDP1 no CPT 14% and TDP1 inh 2%.
For CC1(C(=O)Nc2ccccc2)Cc2c(-c3cccc(C(N)=O)c3)ccnc2O1 (stereo not given) the results were DT40 TDP1 CPT inconclusive and DT40 TDP1 no CPT -21%.
CCOC(=O)C/C(C)=N\Nc1nc(-c2ccccc2)cs1 was read as DT40 TDP1 CPT inconclusive, DT40 TDP1 no CPT inconclusive, RORg inh -45%, TDP1 inh 12% and VP16 counter -10%.
For Cc1ncc([N+](=O)[O-])n1C[C@H](O)CCl the results were RORg inh 14%[16.9 µM], TDP1 inh 7%[21 µM] and VP16 counter 1%[17 µM].
Cc1ccc(S(=O)(=O)c2cn(Cc3cccc(F)c3)c3cc(N4CCCC4)c(F)cc3c2=O)cc1 was read as DT40 TDP1 CPT 4.6µM*, DT40 TDP1 no CPT 5.2µM* and TDP1 inh 4%.
Screening CCOC(=O)C1(CCCc2ccccc2)CCN(C(=O)C2CCCN(C(N)=O)C2)CC1 (stereo not given) returned DT40 TDP1 CPT -3%, DT40 TDP1 no CPT -6%, RORg inh -3%, TDP1 inh 0% and VP16 counter 13%.
Screening Cc1nc2ccccc2c2oc(C(=O)NCc3ccccn3)cc12 returned DT40 TDP1 CPT inconclusive, DT40 TDP1 no CPT inconclusive, RORg inh -20%, TDP1 inh 7% and VP16 counter -4%.
For CCOc1ccc(OCC(=O)OC(C)C(=O)Nc2ccc(Cl)cn2)cc1 (stereo not given) the results were DT40 TDP1 CPT 1%, DT40 TDP1 no CPT 2% and TDP1 inh -4%.
Screening Oc1ccc2ccccc2c1C=Nc1ccc(N2CCOCC2)cc1 returned DT40 TDP1 CPT -7%, DT40 TDP1 no CPT -16%, RORg inh inconclusive, TDP1 inh 7% and VP16 counter inconclusive.
For Cc1ccc(-c2nn(-c3ccccc3)cc2C2SCC(=O)N2Cc2ccccc2)o1 (stereo not given) the results were DT40 TDP1 CPT 13µM*, DT40 TDP1 no CPT 8.2µM*, RORg inh 11µM*, TDP1 inh 8% and VP16 counter inconclusive.
`Cc1nnc(-c2cccc(C(F)(F)F)c2)nc1N1CCOCC1` gave DT40 TDP1 CPT 5%, DT40 TDP1 no CPT 15µM*, RORg inh 36%, TDP1 inh -3% and VP16 counter 9%[10 µM].
Screening O=C1C=CC(=O)N1CCCCCCN1C(=O)C=CC1=O returned DT40 TDP1 CPT 1.5µM*, DT40 TDP1 no CPT 2.1µM*, RORg inh 3.2µM*, TDP1 inh 5% and VP16 counter 0.89µM*.
For OCCCN1CCN(CCOc2ccccc2-c2ccccc2)CC1 the results were DT40 TDP1 CPT 1%, DT40 TDP1 no CPT inconclusive, RORg inh -2%, TDP1 inh 8% and VP16 counter -8%.
Screening CC(=O)c1cccc(NC(=O)CSc2nc(N3CCCCC3)nc(N3CCCCC3)n2)c1 returned DT40 TDP1 CPT -1%, DT40 TDP1 no CPT 26µM*, RORg inh -4%, TDP1 inh 3% and VP16 counter -4%.
For CCCSCCCNC(=O)CC1Oc2ccccc2NC1=O (stereo not given) the results were DT40 TDP1 CPT 4%, DT40 TDP1 no CPT -6%, RORg inh 21%, TDP1 inh 7% and VP16 counter 1%.
For Cc1cnc(CNc2ncncc2-c2c(C)noc2C)cn1 the results were DT40 TDP1 CPT 3.7µM*, DT40 TDP1 no CPT 2.6µM*, RORg inh 14% and VP16 counter 0%.
Cc1ccc2nc(-c3ccc(NC(=O)COC(=O)c4ccco4)cc3)sc2c1 was read as DT40 TDP1 CPT -22%, DT40 TDP1 no CPT inconclusive, RORg inh 0.4µM*, TDP1 inh 1% and VP16 counter 7.1µM*.
Screening CCC1(C)NC(C(=O)O)Cc2c1[nH]c1ccccc21 (stereo not given) returned DT40 TDP1 CPT 9%, DT40 TDP1 no CPT 13%, RORg inh -14% and VP16 counter -17%.
Screening Cc1c(NC(=O)C(C)(C)Oc2ccc(Cl)cc2)cccc1-c1nc2ncccc2o1 returned DT40 TDP1 CPT 16µM*, DT40 TDP1 no CPT 23µM* and TDP1 inh -3%.
CCOc1cc(N2CCOCC2)c(OCC)cc1NC(=O)c1cc(C)cc(C)c1 was read as DT40 TDP1 CPT 13µM*, DT40 TDP1 no CPT 12µM*, RORg inh 21%, TDP1 inh 3% and VP16 counter 3%.
CCCCCn1c(=O)c2ccccc2n2c(=S)[nH]nc12 was read as DT40 TDP1 CPT -17%, DT40 TDP1 no CPT inconclusive, RORg inh 7.1µM* and VP16 counter inconclusive.
Screening C[C@H]1NC(=O)[C@@]2(C)[C@@H](c3ccccc3)[C@H]3COc4ccccc4[C@H]3N2C1=O returned DT40 TDP1 CPT -20%, DT40 TDP1 no CPT -11% and TDP1 inh 0%.
